# This is a sample that favours compounds with a hit; in the whole collection about 1.7% have one here.
# RecA splice inh: Mtb RecA intein splicing inhibitors, primary screen, biochemical, fluorescence, HTS; Protein RecA (Mycobacterium tuberculosis (strain ATCC 25618 / H37Rv)), P9WHJ3; inhibition, % (concentration not given with the values); actives 0.75% (n = 290,000); cell-free RecA intein splicing; in the data active = inhibition above about 30%; inconclusive = no clear call, values can overlap the other calls
# Target sequence (P9WHJ3 whole entry, looked up, canonical isoform): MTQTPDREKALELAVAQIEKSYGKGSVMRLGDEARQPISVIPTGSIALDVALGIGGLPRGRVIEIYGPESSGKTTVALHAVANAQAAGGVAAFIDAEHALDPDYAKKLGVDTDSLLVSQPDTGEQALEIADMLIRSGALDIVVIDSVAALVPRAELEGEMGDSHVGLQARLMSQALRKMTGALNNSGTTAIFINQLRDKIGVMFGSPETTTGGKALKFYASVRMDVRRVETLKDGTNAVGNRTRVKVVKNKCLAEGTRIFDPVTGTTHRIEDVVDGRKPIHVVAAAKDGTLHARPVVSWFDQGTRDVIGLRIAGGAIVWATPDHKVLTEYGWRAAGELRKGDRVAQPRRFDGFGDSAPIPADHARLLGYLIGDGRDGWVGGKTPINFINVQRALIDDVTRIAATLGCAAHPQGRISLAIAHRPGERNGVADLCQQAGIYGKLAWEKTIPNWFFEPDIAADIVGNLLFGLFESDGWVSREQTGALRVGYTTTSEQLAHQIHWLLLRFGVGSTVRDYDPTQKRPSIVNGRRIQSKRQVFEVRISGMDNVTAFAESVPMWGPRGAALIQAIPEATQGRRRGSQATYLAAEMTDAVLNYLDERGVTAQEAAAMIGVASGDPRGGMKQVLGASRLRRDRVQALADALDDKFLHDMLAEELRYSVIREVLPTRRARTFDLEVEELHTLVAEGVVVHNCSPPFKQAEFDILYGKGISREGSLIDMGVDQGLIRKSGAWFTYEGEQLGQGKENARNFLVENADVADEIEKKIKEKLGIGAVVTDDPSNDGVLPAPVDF
# PfHsp40 rescue: rescue of yeast from PfHsp40 toxicity, primary screen, S. cerevisiae, ATP luminescence. S. cerevisiae expressing PfHsp40, growth rescue. growth rescue, % at 12.5 µM. actives 0.68% (n = 340,000). AID 504582, 2011; in the data active = growth rescue above about 28%, passing the limit was not always enough; inconclusive = no clear call, values can overlap the other calls;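 note: yeast W303a lacking pdr1 and pdr3 grown in galactose medium; growth measured after three days at 30 °C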
# CCHFV vOTU inh: CCHFV vOTU protease inhibitors, primary screen, biochemical, Pep-AMC substrate, fluorescence. inhibition, % at 11.5 µM. Crimean-Congo hemorrhagic fever virus L polyprotein viral ovarian tumor (vOTU) protease …. actives 0.55% (n = 370,000); in the data active = inhibition above about 30%
# Mtb betalactam: beta-lactam sensitization of Mtb H37Rv, H37Rv; M. tuberculosis H37Rv growth with meropenem, percent inhibition; inhibition, % at 25 µM; actives 0.27% (n = 330,000); AID 434955, 2010;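 note: growth measured after seven days incubation then overnight dye step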
# Mtb hypoxia rep: PubChem AID 1159583; M. tuberculosis hypoxia-regulated fluorescent reporter, fluorescence; fluorescence inhibition, % (no concentration beside the values); actives 0.1% (n = 300,000); in the data active = fluorescence inhibition mostly above about 23%, no sharp cut-off; inactive = mostly below about 17%
# GFP chromo cs: counter-screen: blocks GFP chromophore formation, dose response, counter-screen, biochemical, fluorescence, homogeneous; shares compounds with RecA splice inh; actives 83% (n = 2,100); EC50, µM; AID 434968, 2010; cell-free GFP chromophore formation
# Hits are given with their value; - = inactive; ? = inconclusive; . = not tested or not shown. Unless noted, the rule behind the calls is not given here.
SMILES,RecA splice inh,PfHsp40 rescue,CCHFV vOTU inh,Mtb betalactam,Mtb hypoxia rep,GFP chromo cs
C/C(CC(=O)Nc1cc(C)ccn1)=N\NC(=O)c1cccc(C)c1,70,-,-,-,.,18
N#C/C(=C\c1cc(Cl)c(OCc2ccc(Cl)cc2)c(Cl)c1)C(N)=O,44.4,.,.,-,.,-
O=C1C2C3C=CC(C3)C2C(=O)N1N=Cc1cn(Cc2ccc(F)cc2)c2ccccc12 (stereo unspecified),.,.,.,.,-,.
O=C(Nc1ccc(F)cc1)c1nc(S(=O)(=O)Cc2ccccc2)ncc1Cl,-,-,-,-,.,.
CCOC(=O)c1ccc(-c2ccc(C=NNC(=O)CN(c3cccc(C)c3)S(C)(=O)=O)o2)cc1,.,.,.,.,-,.
C/C(CC(=O)Nc1ccccn1)=N\NC(=O)c1ccc2ccccc2c1,-,-,-,-,.,.
COC(=O)C(C#N)C(c1cccnc1)c1c(C)[nH][nH]c1=O (stereo unspecified),85,-,-,-,-,7.8
Cc1cc(C)nc(NN=C2CCCC/C2=C\c2ccccc2)n1,.,.,.,.,-,.
Cc1nn(-c2ccccc2)c2c1C(c1ccccc1)C(C#N)=C(N)O2 (stereo unspecified),54.1,-,-,-,.,28.9
CS(=O)(=O)c1nc(-c2ccco2)cc(C(F)(F)F)n1,39.9,.,.,-,.,-
O=S(=O)(CCSc1nc2ccccc2s1)c1nc2ccccc2s1,78,-,-,-,-,3.6
Cc1[nH]n(-c2ccccc2)c(=O)c1C=NCCc1ccccc1,-,-,-,-,.,.
CC1CN(N=Cc2ccc([N+](=O)[O-])o2)C(=N)O1 (stereo unspecified),.,-,-,.,-,.
Cc1ccc(SCc2[nH]nc3c2C(C(C)C)C(C#N)=C(N)O3)cc1 (stereo unspecified),-,-,-,-,-,.
O=C(NN=C/C=C/c1ccccc1)c1cc(C2CC2)[nH]n1,.,.,.,.,-,.
COC(=O)NCC(C)OC(=O)Nc1cccc(Cl)c1 (stereo unspecified),-,-,-,-,.,.
COc1ccc(/C=C2/C(=O)N(Cc3ccccc3)N=C2C)cc1,59,-,-,-,-,7.3
COC(CNC(=O)C(CSCc1ccccc1)N1Cc2ccccc2C1=O)OC (stereo unspecified),.,.,.,.,-,.
CN1CCc2nc(SCc3ccc(Cl)cc3)c(C#N)c(-c3cccs3)c2C1,60.2,.,-,.,-,8.66
CNc1nc(NN=Cc2cc([N+](=O)[O-])ccc2F)nc(Nc2ccccc2)n1,.,.,.,.,-,.
O=C(OCn1ncc(Cl)c(Cl)c1=O)c1ccc(C(F)(F)F)cc1,80.1,-,-,.,-,1.39
COc1ccc(OC)c2[nH]c(C(=O)N3CCC(C(=O)O)CC3)cc12,-,-,-,-,-,.
COCCCNC(=O)C(CC(N)=O)NC(=O)OCc1ccccc1 (stereo unspecified),-,-,-,-,-,.
[O-][n+]1c2c(nc3c1-c1ccccc1C3O)CCCC2 (stereo unspecified),40.7,.,.,-,.,32.9
CN1CC=C2C(C#N)=C(N)C(C#N)(C#N)C(c3ccncc3)C2C1 (stereo unspecified),-,-,.,-,.,.
SMILES,RecA splice inh,PfHsp40 rescue,CCHFV vOTU inh,Mtb betalactam,Mtb hypoxia rep,GFP chromo cs
CC1(C)CC(=O)C(C2(O)C(=O)NC(=O)NC2=O)=C(O)C1,95,-,-,-,-,2.5
C/C(CC(=O)Nc1ccccc1[N+](=O)[O-])=N\NC(=O)COc1ccccc1C,69.4,-,-,-,.,21.1
Cc1ccc(-c2[nH]nc3c2C(c2ccc(OC(=O)N4CCOCC4)cc2)C(C#N)=C(N)O3)cc1 (stereo unspecified),82.4,-,.,-,-,10.5
CCn1nccc1C(=O)Nc1ccc(Cl)cn1,-,-,-,-,.,.
O=C(Cc1cc(=O)[nH][nH]1)N/N=C/c1c(Cl)cccc1Cl,69.9,-,-,-,.,12.2
Cc1[nH]n(-c2ccccc2)c(=O)c1C(C[N+](=O)[O-])c1ccc(Cl)cc1 (stereo unspecified),81.9,-,-,-,-,15.2
CC(C)Cc1cc(C(=O)N2N=C(C(F)F)CC2(O)C(F)F)c2ccccc2n1 (stereo unspecified),-,-,-,-,-,.
Cc1ccc(C(=O)NC(C)c2ccc(F)cc2)cc1 (stereo unspecified),-,-,-,-,.,.
CCOC(=O)c1cnc(-n2[nH]c(C)c(Cc3ccccc3)c2=O)[nH]c1=O,33,-,-,-,-,34
O=C(O)CC1CCC1CC(=O)O (stereo unspecified),.,-,-,.,.,.
O=c1c(C=NN2CCOCC2)c(O)n(-c2ccccc2)c(=S)n1-c1ccccc1,.,.,.,.,-,.
CCOc1cc(C=NNC(=O)NN=Cc2ccc(O)c(OCC)c2)ccc1O,.,.,.,.,-,.
Cc1ccc(C(O)c2ncc(-c3cccc(C(F)(F)F)c3)[nH]2)c(C)c1 (stereo unspecified),.,.,-,.,.,.
CC(=NNC(=O)CNC(=O)COc1cccc(C)c1)c1ccco1,.,.,.,.,-,.
C/C(CC(=O)Nc1ccc(F)cc1)=N\NC(=O)COc1ccccc1,65.8,-,-,-,.,21.8
Cc1nn(-c2ccccc2)c(Cl)c1/C=C1\SC(=S)N(CCCCCC(=O)O)C1=O,37.3,-,-,-,-,27.5
Cc1ccccc1CS(=O)(=O)c1ncc(Cl)c(C(=O)Nc2ccc(F)cc2)n1,34.2,-,-,-,-,8.55
Cc1[nH]nc2c1C(c1ccc(Cl)cc1)C(C#N)=C(N)O2 (stereo unspecified),75.5,-,-,-,.,28.9
O=C(CCl)N1c2ccccc2OCC1c1ccccc1 (stereo unspecified),80.7,-,-,-,.,4.47
O=C(NN=Cc1cc(Br)ccc1O)Nc1ccccc1,.,.,.,.,-,.
Cn1cccc1CC(=O)NN=Cc1ccc(Cl)cc1,.,.,.,.,-,.
C(=NNc1nc(Nc2ccccc2)nc(Nc2ccccc2)n1)c1cccnc1,.,.,.,.,-,.
O=C(Cn1ncc(Cl)c(Cl)c1=O)Nc1ccc2c(c1)OCO2,.,-,-,-,-,.
COc1ccc2nc3ccccc3nc2c1N,64.0,-,-,-,-,39.7
Oc1ccc(O)c(Cc2nc3ccccc3s2)c1,31,-,-,-,-,-
Cn1c(COc2ccc3ccccc3c2)nnc1SCC(N)=O,-,-,-,-,-,.
O=C(Cc1cc(=O)[nH][nH]1)N/N=C/c1cccc2ccccc12,94.1,-,-,-,.,7.28
COc1ccc(/C=C2\CCC/C(=C\C=NN(C)C)C2=O)cc1,.,.,.,.,-,.
O=C(NCc1ccco1)/C(=C/c1cccc(C(F)(F)F)c1)c1nc2ccccc2[nH]1,38,-,-,-,-,-
